# Columns and labels:
# Assay in all cases: yeast three-hybrid, YBZ-1, SC-Leu-His + 0.5 mM 3-AT, 4 days
# Conditions in all cases: tags: N-Gal4 AD-HA kept; label: inside an RPR1-promoter hybrid RNA with tandem MS2 sites; ssRNA
# PUM1 PUF domain R5-GRI = PUM1 PUF domain R5-GRI (Homo sapiens, UniProt Q14671 828-1176, C1007G;Q1011I)
# Procedure, shortened: (§1)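 The interaction score is the log change in how often each variant appears, from input to selection. Frequencies came from PCR-amplified, Illumina-sequenced repeat regions of Pumilio-1 PUF domain libraries grown in strain YBZ-1 (LexA–MS2 coat fusion, HIS3 reporter) alongside matching RNA elements. Input plates were SC-Leu and selection plates were SC-Leu-His + 0.5 mM 3-AT, each for four days, and the log2 calculation used a pseudocount of 1 where a variant was absent.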
# PUM1 PUF domain R1-GRK = PUM1 PUF domain R1-GRK (Homo sapiens, UniProt Q14671 828-1176, S863G;Q867K)
# Procedure, shortened: as §1
# PUM1 PUF domain R7-TSS = PUM1 PUF domain R7-TSS (Homo sapiens, UniProt Q14671 828-1176, S1079T;N1080S;E1083S)
# Procedure, shortened: as §1
# PUM1 PUF domain R2-NWW = PUM1 PUF domain R2-NWW (Homo sapiens, UniProt Q14671 828-1176, Y900W;Q903W)
# Procedure, shortened: as §1
# PUM1 PUF domain R3-CRR = PUM1 PUF domain R3-CRR (Homo sapiens, UniProt Q14671 828-1176, Q939R)
# Procedure, shortened: as §1
# PUM1 PUF domain R5-ERK = PUM1 PUF domain R5-ERK (Homo sapiens, UniProt Q14671 828-1176, C1007E;Q1011K)
# Procedure, shortened: as §1
# PUM1 PUF domain R3-GPF = PUM1 PUF domain R3-GPF (Homo sapiens, UniProt Q14671 828-1176, C935G;R936P;Q939F)
# Procedure, shortened: as §1
# PUM1 PUF domain R6-QRQ = target: T1, PUM1 PUF domain R6-QRQ (Homo sapiens, UniProt Q14671 828-1176, N1043Q;Y1044R)
# T1 sequence: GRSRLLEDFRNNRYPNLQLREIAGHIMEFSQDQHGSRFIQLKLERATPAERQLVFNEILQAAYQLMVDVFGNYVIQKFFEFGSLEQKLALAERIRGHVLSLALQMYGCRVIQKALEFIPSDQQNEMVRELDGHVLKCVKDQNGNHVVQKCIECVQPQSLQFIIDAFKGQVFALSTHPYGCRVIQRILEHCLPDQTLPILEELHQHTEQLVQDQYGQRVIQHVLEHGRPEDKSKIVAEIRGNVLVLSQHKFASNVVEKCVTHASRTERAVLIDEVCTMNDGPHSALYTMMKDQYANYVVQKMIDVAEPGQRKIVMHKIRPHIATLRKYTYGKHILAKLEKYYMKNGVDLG
# Procedure, shortened: as §1
# PUM1 PUF domain R3-LHG = PUM1 PUF domain R3-LHG (Homo sapiens, UniProt Q14671 828-1176, C935L;R936H;Q939G)
# Procedure, shortened: as §1
# PUM1 PUF domain R2-PWE = PUM1 PUF domain R2-PWE (Homo sapiens, UniProt Q14671 828-1176, N899P;Y900W;Q903E)
# Procedure, shortened: as §1
sequence,measurement,setting,value
GGCUAGAACUAGUGGAUCCCCCGGCGCCCGGCGGCUCGAGCCCGGGUAAGUGUCAAUAGUCUGCAUGCCGCCGGGCGCCAUGCCUGCAGGUCGACUCUAGAAAACAUG,binding signal,PUM1 PUF domain R5-GRI,1.2 log2 enrichment (interaction score)
GGCUAGAACUAGUGGAUCCCCCGGCGCCCGGCGGCUCGAGCCCGGGUAAGUGUAAAUUGUCUGCAUGCCGCCGGGCGCCAUGCCUGCAGGUCGACUCUAGAAAACAUG,binding signal,PUM1 PUF domain R1-GRK,3.96 log2 enrichment (interaction score)
GGCUAGAACUAGUGGAUCCCCCGGCGCCCGGCGGCUCGAGCCCGGGUAAGUUUAAAUAGUCUGCAUGCCGCCGGGCGCCAUGCCUGCAGGUCGACUCUAGAAAACAUG,binding signal,PUM1 PUF domain R7-TSS,2.55 log2 enrichment (interaction score)
GGCUAGAACUAGUGGAUCCCCCGGCGCCCGGCGGCUCGAGCCCGGGUAAGUGUAAAUAGUCUGCAUGCCGCCGGGCGCCAUGCCUGCAGGUCGACUCUAGAAAACAUG,binding signal,PUM1 PUF domain R2-NWW,3.94 log2 enrichment (interaction score)
same,binding signal,PUM1 PUF domain R3-CRR,2.78 log2 enrichment (interaction score)
same,binding signal,PUM1 PUF domain R5-ERK,4.01 log2 enrichment (interaction score)
same,binding signal,PUM1 PUF domain R3-GPF,5.65 log2 enrichment (interaction score)
same,binding signal,PUM1 PUF domain R6-QRQ,2.52 log2 enrichment (interaction score)
same,binding signal,PUM1 PUF domain R5-GRI,3.04 log2 enrichment (interaction score)
GGCUAGAACUAGUGGAUCCCCCGGCGCCCGGCGGCUCGAGCCCGGGUAAGUGUGAAUAGUCUGCAUGCCGCCGGGCGCCAUGCCUGCAGGUCGACUCUAGAAAACAUG,binding signal,PUM1 PUF domain R5-GRI,3.52 log2 enrichment (interaction score)
GGCUAGAACUAGUGGAUCCCCCGGCGCCCGGCGGCUCGAGCCCGGGUAAGUGUAAAUCGUCUGCAUGCCGCCGGGCGCCAUGCCUGCAGGUCGACUCUAGAAAACAUG,binding signal,PUM1 PUF domain R1-GRK,5.64 log2 enrichment (interaction score)
GGCUAGAACUAGUGGAUCCCCCGGCGCCCGGCGGCUCGAGCCCGGGUAAGUGUAAUUAGUCUGCAUGCCGCCGGGCGCCAUGCCUGCAGGUCGACUCUAGAAAACAUG,binding signal,PUM1 PUF domain R3-CRR,2.3 log2 enrichment (interaction score)
same,binding signal,PUM1 PUF domain R3-LHG,4.7 log2 enrichment (interaction score)
GGCUAGAACUAGUGGAUCCCCCGGCGCCCGGCGGCUCGAGCCCGGGUAAGUGUUAAUAGUCUGCAUGCCGCCGGGCGCCAUGCCUGCAGGUCGACUCUAGAAAACAUG,binding signal,PUM1 PUF domain R5-GRI,3.43 log2 enrichment (interaction score)
GGCUAGAACUAGUGGAUCCCCCGGCGCCCGGCGGCUCGAGCCCGGGUAAGUGUAAAGAGUCUGCAUGCCGCCGGGCGCCAUGCCUGCAGGUCGACUCUAGAAAACAUG,binding signal,PUM1 PUF domain R2-PWE,4.9 log2 enrichment (interaction score)
GGCUAGAACUAGUGGAUCCCCCGGCGCCCGGCGGCUCGAGCCCGGGUAAGUGUAAAAAGUCUGCAUGCCGCCGGGCGCCAUGCCUGCAGGUCGACUCUAGAAAACAUG,binding signal,PUM1 PUF domain R2-PWE,2.14 log2 enrichment (interaction score)
GGCUAGAACUAGUGGAUCCCCCGGCGCCCGGCGGCUCGAGCCCGGGUAAGUGUAAGUAGUCUGCAUGCCGCCGGGCGCCAUGCCUGCAGGUCGACUCUAGAAAACAUG,binding signal,PUM1 PUF domain R3-CRR,1.17 log2 enrichment (interaction score)
same,binding signal,PUM1 PUF domain R3-LHG,6.02 log2 enrichment (interaction score)

# From paper PMC8384837, “Expanding the binding specificity for RNA recognition by a PUF domain”
